# Source: PubChem BioAssay
# Records with an inconclusive call do not appear. Active and inactive are the calls of the source. Unless noted, no rule for the calls is given here.
# Experiments:
# [1] = circadian clock period modulators, cell-based, LOPAC library, luminescence reporter (AID 2774); conditions: circadian reporter cells, at 7 µM, actives lie on both sides;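 also: values are relative to mean of DMSO wells on each plate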
# [2] = hESC survival regulators, cell-based (AID 493140); conditions: human embryonic stem cell survival screen; stronger effect = higher value;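 also: cells exposed to compounds for four days before counting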
# [3] = test system: Hepatitis C virus NS3 helicase; assay: HCV NS3 helicase inhibitors, primary screen, biochemical, fluorescence polarization, LOPAC1280 library (AID 687035; in the data active = inhibition above about 37%); conditions: Purified HCV NS3 helicase, Cy5-dT15 ssDNA binding fluorescence polarization; stronger effect = higher value; concentration not given here
# [4] = Cy5 fluorescence quenching or enhancement artefacts, artefact control for HCV NS3 helicase inhibitor project, biochemical, LOPAC1280 (AID 687037); conditions: Cy5-DNA-NS3h complex fluorescence interference counterscreen
# [5] = sensitizers of A549 cells to miR-34 induction, primary screen, imaging, A549 dox-inducible miR-34, nuclei and caspase counts (AID 1347080;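 active = compounds whose cell count with miR-34 switched on is under 0.7 times the count with it off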); conditions: A549 miR-34 inducible, Hoechst nuclei count, 48 h
# [6] = phospholipid biosynthesis inhibitors in animal cells, primary screen, cell-based, LOPAC library, screen 4 (AID 1347384); conditions: phospholipid biosynthesis inhibition screen, at 10 µM
# [7] = viability rescue of complex I mutant cybrids, primary screen, cell-based, galactose medium, ATP luminescence (AID 1645843;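 active = z-score of at least 1.8 in each of two replicates, scored against plate mean and spread of sample wells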;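 also: positive z means more ATP and so rescue of galactose-driven cybrid death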); conditions: complex I mutant cybrid cells, 72 h, stronger effect = higher value
# [8] = liver-stage malaria parasite growth inhibition, primary screen, cell-based, HepG2, luciferase luminescence, HepG2 viability (AID 624349; in the data active = parasite load remaining mostly below about 12%, no sharp cut-off; inactive = mostly above about 10%;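 also: 100% = mean of DMSO negative control wells on the same plate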); conditions: P. berghei liver stage in HepG2, luciferase luminescence, concentration not given here; parasite load remaining: stronger effect = lower value; viability: measured here: HepG2 viability without parasites
# [9] = molecular target: ATP-dependent translocase ABCB1 (Homo sapiens) (UniProt P08183); assay: MDR1 (ABCB1) efflux transporter inhibition, cell-based (AID 377; in the data active = fluorescence slope change above about 50%); conditions: MDR1-expressing cells, fluorescent substrate accumulation slope; stronger effect = higher value; concentration not given here
# [10] = stronger effect = lower value, cell number ratio, induced over uninduced
# [11] = measured here: relative caspase fold change +Dox/-Dox
# [12] = measured here: total cells with miR-34 induction, stronger effect = lower value
# [13] = measured here: total cells without miR-34 induction
# Sequence of ATP-dependent translocase ABCB1 (Homo sapiens) (P08183 whole entry, looked up): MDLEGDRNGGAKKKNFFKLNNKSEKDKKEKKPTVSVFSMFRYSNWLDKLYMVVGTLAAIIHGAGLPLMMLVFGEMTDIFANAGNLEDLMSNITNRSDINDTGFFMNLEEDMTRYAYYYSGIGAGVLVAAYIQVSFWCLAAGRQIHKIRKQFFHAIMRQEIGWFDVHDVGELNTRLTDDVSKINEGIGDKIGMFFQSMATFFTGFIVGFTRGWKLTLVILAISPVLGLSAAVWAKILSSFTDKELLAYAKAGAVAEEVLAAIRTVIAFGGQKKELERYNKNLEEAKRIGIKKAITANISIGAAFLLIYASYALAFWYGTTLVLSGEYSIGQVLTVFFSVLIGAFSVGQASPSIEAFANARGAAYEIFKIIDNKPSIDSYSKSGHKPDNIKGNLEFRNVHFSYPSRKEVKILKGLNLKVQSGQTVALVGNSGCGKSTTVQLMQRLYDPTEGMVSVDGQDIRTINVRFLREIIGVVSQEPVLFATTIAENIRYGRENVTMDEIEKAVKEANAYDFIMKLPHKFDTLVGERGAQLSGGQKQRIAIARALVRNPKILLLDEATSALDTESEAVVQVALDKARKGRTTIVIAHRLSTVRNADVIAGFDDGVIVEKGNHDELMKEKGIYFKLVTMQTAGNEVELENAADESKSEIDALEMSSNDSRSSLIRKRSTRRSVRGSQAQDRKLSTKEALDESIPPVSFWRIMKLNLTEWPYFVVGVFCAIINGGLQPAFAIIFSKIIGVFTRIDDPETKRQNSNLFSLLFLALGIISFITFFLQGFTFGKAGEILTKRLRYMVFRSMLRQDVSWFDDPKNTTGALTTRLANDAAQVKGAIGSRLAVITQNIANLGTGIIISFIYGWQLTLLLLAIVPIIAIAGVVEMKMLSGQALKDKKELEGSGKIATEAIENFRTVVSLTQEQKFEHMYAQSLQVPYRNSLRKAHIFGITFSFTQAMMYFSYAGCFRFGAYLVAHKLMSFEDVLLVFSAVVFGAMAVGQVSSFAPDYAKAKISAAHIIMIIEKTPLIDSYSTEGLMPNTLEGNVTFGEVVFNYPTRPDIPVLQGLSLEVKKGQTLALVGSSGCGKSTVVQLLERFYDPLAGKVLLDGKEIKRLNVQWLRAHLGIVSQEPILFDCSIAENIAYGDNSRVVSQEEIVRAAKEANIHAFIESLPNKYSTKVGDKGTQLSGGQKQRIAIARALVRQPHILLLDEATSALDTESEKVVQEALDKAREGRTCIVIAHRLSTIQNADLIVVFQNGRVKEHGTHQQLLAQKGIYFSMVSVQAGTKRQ
SMILES,period change [1],survival [2],inhibition [3],fluorescence ratio (interference) [4],"fold change [5, 10]","fold change [5, 11]","cell count [5, 12]","cell count [5, 13]",outcome [6],z-score [7],parasite load remaining [8],viability [8],fluorescence slope change [9]
Nc1ncnc2c1ncn2[C@@H]1O[C@H](CO)[C@H](O)C1O (some centres undefined),0.045 h (inactive),3.25 (inactive),-1% (inactive),0.9 (inactive),1 (inactive),1.47,11100,11100,inactive,2.61 (active),,,
CCC1(O)CC2CN(CCc3c([nH]c4ccccc34)[C@@](C(=O)OC)(c3cc4c(cc3OC)N(C)C3[C@]45CCN4CC=C[C@@](CC)([C@@H](OC(C)=O)[C@]3(O)C(=O)OC)[C@H]45)C2)C1 (some centres undefined),0.43 h (inactive),,-2% (inactive),1 (inactive),1.18 (inactive),0.644,1680,1430,inactive,-1.17 (inactive),,,
OC[C@H]1O[C@@H](n2cnc3c(NC4CCCCC4)ncnc32)[C@H](O)[C@@H]1O,0.08 h (inactive),,-1% (inactive),1 (inactive),0.959 (inactive),1.25,9650,10100,inactive,0.865 (inactive),,,
C=C[C@H]1CN2CCC1C[C@H]2[C@H](O)c1ccnc2ccc(OC)cc12 (some centres undefined),-0.145 h (inactive),,-2% (inactive),1 (inactive),1.04 (inactive),1.02,8290,8000,inactive,-1.04 (inactive),,,
CCCN(CCc1ccccc1)C1CCc2c(O)cccc2C1 (centres undefined),0.095 h (inactive),,-4% (inactive),1 (inactive),0.964 (inactive),1.22,5860,6070,inactive,-1.21 (inactive),,,
Nc1ncnc2c1ncn2[C@@H]1O[C@H](COP(=O)(O)OP(=O)(O)OP(=O)(O)OP(=O)(O)OC[C@@H]2O[C@H](n3cnc4c(N)ncnc43)C(O)[C@@H]2O)[C@H](O)C1O (some centres undefined),0.05 h (inactive),,3% (inactive),1 (inactive),0.899 (inactive),1.4,8750,9730,inactive,4.53 (active),,,
COc1ccccc1CN[C@@H]1CCCN[C@@H]1c1ccccc1,,,,,0.967 (inactive),1.32,9540,9860,inactive,-0.42 (inactive),,,
O=C(O)c1cc(=O)cc(C(=O)O)[nH]1,-0.025 h (inactive),,0% (inactive),1 (inactive),0.984 (inactive),1.62,10200,10300,inactive,0.285 (inactive),,,
CC(=O)N[C@@H](Cc1c[nH]c2ccccc12)C(=O)OCc1cc(C(F)(F)F)cc(C(F)(F)F)c1,0.005 h (inactive),,-3% (inactive),0.9 (inactive),1.03 (inactive),1.8,9980,9690,inactive,-0.03 (inactive),,,
Cn1c(=O)c2[nH]c(-c3ccc(S(=O)(=O)O)cc3)nc2n(C)c1=O,-0.005 h (inactive),,0% (inactive),1 (inactive),1.01 (inactive),2.24,10100,10000,inactive,-0.23 (inactive),,,
CC(=O)/C(C)=N/O,0.15 h (inactive),,,,0.97 (inactive),2.72,9060,9340,inactive,0.485 (inactive),,,
N#CC(C#N)=C(N)/C(C#N)=C/c1ccc(O)cc1,-0.025 h (inactive),,-2% (inactive),1 (inactive),0.894 (inactive),1.36,8590,9610,inactive,0.29 (inactive),31.2% (inactive),70.9%,
COc1cc(OC)c(/C=C2/C(=O)Nc3ccccc32)c(OC)c1,-0.54 h (inactive),,-1% (inactive),1 (inactive),1.2 (inactive),0.628,2100,1750,inactive,-1.29 (inactive),35.9% (inactive),78.8%,
NC1(C(=O)O)CCCCC1,-0.115 h (inactive),,-2% (inactive),1 (inactive),0.983 (inactive),2.37,10700,10900,inactive,0.63 (inactive),,,
CN(CCCOc1ccc(Cc2ccccc2)cc1)CCC(=O)O,,,,,0.994 (inactive),1.84,9930,9990,inactive,0.275 (inactive),,,
Fc1ccc2[nH]c(CN3CCN(c4ccccn4)CC3)cc2c1,,,,,0.975 (inactive),1.18,8710,8930,inactive,-1.13 (inactive),,,
O=C(O)CC1CCCc2ccccc2C1O (centres undefined),0.085 h (inactive),,-4% (inactive),1 (inactive),1.02 (inactive),1.73,10700,10500,inactive,0.315 (inactive),,,
Brc1ccc([C@H]2CN3CCSC3=N2)cc1,-0.16 h (inactive),79.5 (inactive),0% (inactive),0.9 (inactive),1.04 (inactive),1.3,9880,9490,inactive,0.145 (inactive),,,
CC(N)=NCCCC[C@@H](N)C(=O)O,0.055 h (inactive),,-4% (inactive),0.9 (inactive),1.08 (inactive),1.26,11400,10600,inactive,0.39 (inactive),,,
COc1cc(C(O)CO)ccc1OS(=O)(=O)O (centres undefined),-0.25 h (inactive),,-2% (inactive),1 (inactive),1.02 (inactive),1.08,10400,10200,inactive,0.025 (inactive),,,

SMILES,period change [1],survival [2],inhibition [3],fluorescence ratio (interference) [4],"fold change [5, 10]","fold change [5, 11]","cell count [5, 12]","cell count [5, 13]",outcome [6],z-score [7],parasite load remaining [8],viability [8],fluorescence slope change [9]
CC[C@@H](C)[C@H]1O[C@]2(CC[C@@H]1C)C[C@@H]1C[C@@H](C/C=C(\C)[C@@H](O[C@H]3C[C@H](OC)[C@@H](O[C@H]4C[C@H](OC)[C@@H](O)[C@H](C)O4)[C@H](C)O3)[C@@H](C)/C=C/C=C3\CO[C@@H]4[C@H](O)C(C)=C[C@@H](C(=O)O1)[C@]34O)O2,0.095 h (inactive),,-2% (inactive),1 (inactive),0.888 (inactive),0.534,1760,1980,inactive,-1.29 (inactive),,,
NS(=O)(=O)c1ccc(-n2nc(C(F)(F)F)cc2-c2ccc(Cl)cc2)cc1,,,,,1.1 (inactive),0.617,7530,6870,inactive,2.57 (active),,,
C[N+](C)(C)CC=O,-0.2 h (inactive),,-5% (inactive),0.9 (inactive),1 (inactive),1.36,10200,10200,inactive,0.245 (inactive),,,
COc1cc(OC)cc(-c2cc3cnc(N)nc3nc2NC(=O)NC(C)(C)C)c1,,,,,1.04 (inactive),2.01,4510,4320,inactive,0.34 (inactive),,,
Nc1nc2ccc(Cl)cc2n2c(-c3ccccc3)nnc12,,,,,1.08 (inactive),0.972,11200,10300,inactive,1.13 (inactive),,,
CC(=O)SC1CC2=CC(=O)CC[C@]2(C)C2CC[C@@]3(C)C(CC[C@@]34CCC(=O)O4)C12 (some centres undefined),0.045 h (inactive),,-4% (inactive),1 (inactive),1.07 (inactive),1.82,7810,7280,inactive,1.24 (inactive),,,
CNCCNS(=O)(=O)c1cccc2cnccc12,0.23 h (inactive),194 (active),-6% (inactive),0.9 (inactive),1.05 (inactive),1.37,10700,10200,inactive,-0.89 (inactive),51% (inactive),111%,
CCCCCCCCCC(=O)NC(CN1CCOCC1)[C@H](O)c1ccccc1 (some centres undefined),0.05 h (inactive),,2% (inactive),1 (inactive),0.995 (inactive),1.18,7040,7080,inactive,-1.16 (inactive),,,
NCC1OC(O[C@@H]2[C@H](O)C(OC3C(O)C(N)CC(N)C3OC3OC(CO)C(O)C(O)C3N)O[C@@H]2CO)C(N)C(O)C1O (some centres undefined),0.005 h (inactive),,0% (inactive),1 (inactive),0.998 (inactive),1.38,9490,9510,inactive,0.61 (inactive),,,14.4% (inactive)
COC1=C(OC)C(=O)c2ccccc2C1=O,-0.205 h (inactive),,-1% (inactive),1 (inactive),1.45 (inactive),1.7,1290,890,inactive,-1.04 (inactive),,,
O=C(CCc1ccncc1)NNC(=O)N1Cc2ccccc2Oc2ccc(Cl)cc21,,,,,1.04 (inactive),1.18,8820,8460,inactive,-0.355 (inactive),,,
S=C(Nc1ccccc1)Nc1nccs1,0.02 h (inactive),,-3% (inactive),1 (inactive),1.08 (inactive),0.629,6230,5760,inactive,-1.19 (inactive),,,65.3% (active)
COc1cc(/C=C(\C#N)C(=O)c2ccc(O)c(O)c2)cc(I)c1O,0.035 h (inactive),,37% (active),0.9 (inactive),0.957 (inactive),1.26,9980,10400,inactive,0.8 (inactive),,,
O=C(NOCC1CC1)c1cc(Br)c(F)c(F)c1Nc1ccc(I)cc1Cl,,,,,1.16 (inactive),1.35,1380,1180,inactive,-1.36 (inactive),,,
O=C(O)/C(=C/c1c(C(=O)O)[nH]c2cc(Cl)cc(Cl)c12)c1ccccc1,0.21 h (inactive),,0% (inactive),1 (inactive),1.07 (inactive),0.725,9940,9320,inactive,1.03 (inactive),,,
CN1C2CCC1CC(OC(=O)C(O)c1ccccc1)C2 (centres undefined),0.16 h (inactive),,,,1.02 (inactive),1.06,10900,10700,inactive,0.155 (inactive),,,
CC(C)(NS(=O)(=O)c1ccc(Oc2ccc(F)cc2)cc1)C(=O)NO,,,,,1.15 (inactive),0.625,7840,6810,inactive,-1.27 (inactive),,,
CN1C2CC(OC(=O)[C@H](CO)c3ccccc3)CC1C1OC12 (some centres undefined),0.01 h (inactive),4.58 (inactive),-4% (inactive),1 (inactive),0.96 (inactive),0.75,10100,10500,inactive,0.535 (inactive),,,
COCCOc1cc2nc[nH]c(=O)c2cc1OCCOC,,,,,1.02 (inactive),1.39,10200,10100,inactive,1.01 (inactive),,,
